Results filed as inconclusive are left out. Active and inactive are the calls of the source. Unless noted, the call rests on the fitted dose curve; in most records, active means well fitted curve in the direction sought with a large enough effect in the repeat runs; inconclusive means weak or mixed curves; inactive means no such curve, though single readings can be large; an effect the other way counts as inactive or inconclusive.

For assay [1], the target named is Acetylcholinesterase (Homo sapiens) (UniProt P22303). Nature of the assay: Acetylcholinesterase (AChE) small molecule antagonists: enzyme-based qHTS assay (AID 1347397; calls by dose curve; further: nearly all actives have a fitted effect of over 55% in size). Conditions: Potency: AChE enzyme activity inhibition; outcome: AChE enzyme activity inhibition. Summed up:
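rhAChE 50 mU/mL (dispensed) + cpd or DMSO, 30 min RT; add DTNB/acetylthiocholine cocktail, 10 min RT; colorimetric thiocholine readout. qHTS, 1536-well format.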
A general note: In qHTS, concentration-response curves come from the screen itself.

For assay [2] the target is unchanged. Nature of the assay: Acetylcholinesterase (AChE) small molecule antagonists: fluorescence cell-based qHTS assay (AID 1347398; calls by dose curve; further: nearly all actives have a fitted effect of over 50% in size). Conditions: Potency: AChE activity; outcome: AChE activity. Summed up:
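Read-out is Thiolite Green fluorescence at Ex/Em = 490/520 nm, formed by reaction with thiocholine released when cellular AChE in SH-SY5Y cells hydrolyzes acetylthiocholine. Compounds were preincubated 30 min at 37 C before substrate.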

Assay [3] shares this target. The experiment in a line: Acetylcholinesterase (AChE) small molecule antagonists: enzyme-based qHTS assay with human liver microsomes (AID 1347399; calls by dose curve; further: nearly all actives have a fitted effect of over 60% in size). Particulars: Potency: qHTS inhibition; outcome: qHTS inhibition. Summed up:
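Recombinant human AChE (50 mU/mL in the enzyme mix) and human liver microsomes (0.25 mg/mL final) were preincubated with compound and NADPH (0.25 mg/mL final) for 30 min at 37 C. Acetylthiocholine/DTNB was then added; thiocholine was read colorimetrically after 10 min at room temperature.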

A short description of assay [4]: qHTS assay for small molecules that induce genotoxicity in human embryonic kidney cells expressing luciferase-tagged ATAD5 (AID 651632). Further: nearly all actives have a fitted effect of over 15% in size. Summed up: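 HEK293T cells carrying luciferase-tagged ATAD5 were given compound or DMSO vehicle and incubated 16 hr at 37C, 5% CO2. Luciferase activity was read after 30 min at room temperature with Amplite; a rise signals genotoxic stress.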

Assay [5] is described as follows: qHTS assay for small molecule disruptors of the mitochondrial membrane potential - cell viability (AID 720634; calls by dose curve;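 further: human HepG2 liver cancer cells; series mostly up to about 83 µM; nearly all actives have a fitted effect of over 20% in size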). A digest of the protocol:
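HepG2 cells, 2,000 per well, attached overnight, then treated 1 hr at 37 C, 5% CO2. Viability read as ATP by CellTiter-Glo luminescence after 30 min at room temperature. Read in the same wells as the m-MPI membrane-potential dye assay.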

A short description of assay [6]: qHTS assay to test for compound auto fluorescence at 590 nm (red) in HepG2 cells (AID 720674). Summed up:
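We screened compounds on adherent HepG2 cells, incubating them for an hour at 37 C in 5% CO2 before reading emission at 590 nm under 540 nm excitation; values reflect equivalence to Rose Bengal sodium fluorescence.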

A short description of assay [7]: qHTS assay to test for compound auto fluorescence at 535 nm (green) in HepG2 cells (AID 720675).
A short description of assay [8]: qHTS assay to test for compound auto fluorescence at 460 nm (blue) in HEK293 cells (AID 720678). Summed up: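 HEK293, 2,000 cells/well, 10% dialyzed FBS; attach 4-5 hr 37C; pin compound or DMSO; o/n 37C/5% CO2; fluorescence 405/460 nm; triamterene-equivalent units.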
Assay [9] is described as follows: qHTS assay to test for compound auto fluorescence at 590 nm (red) in HEK293 cells (AID 720679). Summed up:
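Intensity at 540nm excitation and 590nm emission is reported as Rose Bengal sodium-equivalent autofluorescence. Measurements followed overnight exposure (37C, 5% CO2) of HEK293 cells, 2,000 per well, to 23 nL compound.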

Assay [10] in a line: qHTS assay to test for compound auto fluorescence at 535 nm (green) in HEK293 cells (AID 720680).
A short description of assay [11]: qHTS assay to test for compound auto fluorescence at 460 nm (blue) in HEK293 cell free culture (AID 720681). A digest of the protocol:
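Blue fluorescence (Ex 405/Em 460 nm, triamterene-equivalent) was read immediately after pin transfer of compound or DMSO into medium (DMEM, 10% FBS) without cells.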

The nature of assay [12]: qHTS assay to test for compound auto fluorescence at 535 nm (green) in HEK293 cell free culture (AID 720682). Summed up:
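Green-channel intensity (Ex/Em 485/535 nm) was recorded from compound-treated wells containing only DMEM with 10% FBS. Fluorescein provided the equivalency standard.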

Assay [13] is described as follows: qHTS assay to test for compound auto fluorescence at 590 nm (red) in HEK293 cell free culture (AID 720683). Summed up: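 Red-channel autofluorescence of compounds in culture medium (DMEM, 10% FBS), no cells, measured at 540/590 nm. Rose Bengal sodium is the reference fluorophore for equivalence.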
Assay [14] in a line: qHTS assay to test for compound auto fluorescence at 590 nm (red) in HepG2 cell free culture (AID 720684). Summed up:
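Steps: dispense MEM/10% FBS medium, no cells; pin compound or DMSO vehicle; read red channel, Ex/Em 540/590 nm. Output given as Rose Bengal sodium equivalents.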

The nature of assay [15]: qHTS assay to test for compound auto fluorescence at 460 nm (blue) in HepG2 cell free culture (AID 720685). Summed up: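 Compound (23 nL) or DMSO pinned into cell-free MEM with 10% FBS; blue fluorescence read at 405/460 nm excitation/emission, expressed as auto-fluorescence equivalency to triamterene.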
A short description of assay [16]: qHTS assay to test for compound auto fluorescence at 535 nm (green) in HepG2 cell free culture (AID 720686).
Assay [17] can be described thus: qHTS assay to test for compound auto fluorescence at 460 nm (blue) in HepG2 cells (AID 720687). Summed up: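 Blue-channel autofluorescence (Ex/Em 405/460 nm, triamterene-equivalent) was measured after 1 hr compound exposure at 37 C, 5% CO2. Cells were HepG2, plated overnight at 37 C in MEM plus 10% FBS.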
Assay [18] is described as follows: qHTS assay to identify small molecule antagonists of the glucocorticoid receptor (GR) signaling pathway - cell viability counter screen (AID 720693). Further: nearly all actives have a fitted effect of over 55% in size.
Assay [19] in a line: qHTS assay for identifying genotoxic compounds that show differential cytotoxicity against isogenic chicken DT40 cell lines with known DNA damage response pathways - Rad54/Ku70 mutant cell line (AID 743015). Further: potency means the concentration at half of the fitted maximal effect; nearly all actives have a fitted effect of over 60% in size.
Assay [20] can be described thus: qHTS assay to identify small molecule antagonists of the thyroid receptor (TR) signaling pathway - cell viability counter screen (AID 743064). Further: potency means the concentration at half of the fitted maximal effect; nearly all actives have a fitted effect of over 50% in size. A digest of the protocol:
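In rat pituitary GH3.TRE-Luc reporter cells co-exposed to compound and 1 nM T3 for 23.5 h, cytotoxicity was assessed with CellTiter-Fluor in the same wells, read by fluorescence.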

Assay [21] addresses Estrogen receptor (Homo sapiens) (UniProt P03372). Nature of the assay: qHTS assay to identify small molecule antagonists of the estrogen receptor alpha (ER-alpha) signaling pathway (AID 743069; active means well fitted curve in the direction sought with a large enough effect in the signal ratio in the repeat runs, not every such curve was filed as active; the % refers to the signal ratio; further: potency means the concentration at half of the fitted maximal effect). A digest of the protocol: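 ER-alpha-UAS-bla GripTite HEK293 line; 2% charcoal-stripped FBS overnight; plated, 4 hr 37C/5% CO2; cpd in DMSO + 17beta-estradiol, 18 hr 37C; LiveBLAzer B/G FRET substrate 2 hr RT; fluorescence intensity.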

Assay [22] can be described thus: qHTS assay to identify small molecule antagonists of the estrogen receptor alpha (ER-alpha) signaling pathway - cell viability counter screen (AID 743074; calls by dose curve;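 further: HEK293 cells carrying ER-alpha-UAS-bla reporter stimulated with 17beta-estradiol; nearly all actives have a fitted effect of over 45% in size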).
In assay [23] the target is Estrogen receptor (Homo sapiens) (UniProt P03372). Nature of the assay: qHTS assay to identify small molecule agonists of the estrogen receptor alpha (ER-alpha) signaling pathway (AID 743075; calls by dose curve;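 further: HEK293 GripTite cells with ER-alpha and UAS-driven beta-lactamase reporter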).
A short description of assay [24]: qHTS assay to identify small molecule antagonists of the estrogen receptor alpha (ER-alpha) signaling pathway using the BG1 cell line - cell viability counter screen (AID 743081).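 Further: compound given together with 17beta-estradiol as the ER stimulus; series mostly up to about 70 µM; nearly all actives have a fitted effect of over 45% in size.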
The nature of assay [25]: qHTS assay to identify aromatase inhibitors - cell viability counter screen (AID 743084).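 Further: cells stimulated with testosterone during compound exposure; nearly all actives have a fitted effect of over 55% in size.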
Assay [26] addresses Aryl hydrocarbon receptor (Homo sapiens) (UniProt P35869). The experiment in a line: qHTS assay to identify small molecule that activate the aryl hydrocarbon receptor (AhR) signaling pathway (AID 743085).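 Further: HG2L7.5c1 human HepG2 liver cells with stably integrated DRE-driven firefly reporter; series mostly up to about 70 µM; nearly all actives have a fitted effect of over 15% in size.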 Summed up: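 AhR agonist activity is inferred from enhanced light output of a DRE-controlled firefly luciferase reporter in HepG2 cells, measured with ONE-Glo following 24 h treatment at 37C.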

A short description of assay [27]: qHTS assay to identify small molecule that activate the aryl hydrocarbon receptor (AhR) signaling pathway - cell viability counter screen (AID 743086).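 Further: HepG2 liver cells carrying the AhR DRE luciferase reporter; series mostly up to about 70 µM; nearly all actives have a fitted effect of over 45% in size.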 A digest of the protocol:
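Cytotoxicity counter screen: CellTiter-Fluor signal (30 min, 37 C) in 4000 HepG2 cells/well carrying the DRE-luciferase reporter, following 24 h compound exposure at 37 C.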

Sequence of Acetylcholinesterase (Homo sapiens) (P22303 whole entry, looked up): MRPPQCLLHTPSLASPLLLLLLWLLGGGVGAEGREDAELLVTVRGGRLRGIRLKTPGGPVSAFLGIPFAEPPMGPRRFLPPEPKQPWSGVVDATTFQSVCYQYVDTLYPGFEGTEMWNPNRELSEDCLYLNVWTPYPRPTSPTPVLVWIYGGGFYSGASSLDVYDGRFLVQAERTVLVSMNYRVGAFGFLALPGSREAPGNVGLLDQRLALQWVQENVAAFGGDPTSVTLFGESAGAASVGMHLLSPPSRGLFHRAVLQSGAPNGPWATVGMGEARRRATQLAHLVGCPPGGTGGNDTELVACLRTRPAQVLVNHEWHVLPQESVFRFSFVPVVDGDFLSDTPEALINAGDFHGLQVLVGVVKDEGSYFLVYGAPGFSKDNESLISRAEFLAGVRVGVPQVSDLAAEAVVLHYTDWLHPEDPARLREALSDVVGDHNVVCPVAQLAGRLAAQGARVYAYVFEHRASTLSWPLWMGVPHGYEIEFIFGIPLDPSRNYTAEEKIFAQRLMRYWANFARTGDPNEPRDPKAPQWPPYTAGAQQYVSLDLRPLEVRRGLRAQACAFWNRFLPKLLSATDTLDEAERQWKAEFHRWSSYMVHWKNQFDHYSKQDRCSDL
Sequence of Estrogen receptor (Homo sapiens) (P03372 whole entry, looked up): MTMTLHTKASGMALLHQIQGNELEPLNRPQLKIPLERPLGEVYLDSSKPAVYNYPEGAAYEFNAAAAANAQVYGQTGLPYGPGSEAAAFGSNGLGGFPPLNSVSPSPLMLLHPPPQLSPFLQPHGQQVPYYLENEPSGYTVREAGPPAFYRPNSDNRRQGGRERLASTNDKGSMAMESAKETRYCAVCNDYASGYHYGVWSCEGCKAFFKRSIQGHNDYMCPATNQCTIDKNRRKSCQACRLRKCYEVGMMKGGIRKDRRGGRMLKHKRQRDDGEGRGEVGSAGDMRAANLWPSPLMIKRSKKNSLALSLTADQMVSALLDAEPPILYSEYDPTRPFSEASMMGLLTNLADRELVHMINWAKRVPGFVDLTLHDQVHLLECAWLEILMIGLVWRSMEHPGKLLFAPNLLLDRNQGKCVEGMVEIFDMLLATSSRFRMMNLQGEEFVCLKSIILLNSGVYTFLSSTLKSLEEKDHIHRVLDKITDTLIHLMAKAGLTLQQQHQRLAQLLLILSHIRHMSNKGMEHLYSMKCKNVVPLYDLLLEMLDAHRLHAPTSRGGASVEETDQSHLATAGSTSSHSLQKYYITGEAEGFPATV
Sequence of Aryl hydrocarbon receptor (Homo sapiens) (P35869 whole entry, looked up): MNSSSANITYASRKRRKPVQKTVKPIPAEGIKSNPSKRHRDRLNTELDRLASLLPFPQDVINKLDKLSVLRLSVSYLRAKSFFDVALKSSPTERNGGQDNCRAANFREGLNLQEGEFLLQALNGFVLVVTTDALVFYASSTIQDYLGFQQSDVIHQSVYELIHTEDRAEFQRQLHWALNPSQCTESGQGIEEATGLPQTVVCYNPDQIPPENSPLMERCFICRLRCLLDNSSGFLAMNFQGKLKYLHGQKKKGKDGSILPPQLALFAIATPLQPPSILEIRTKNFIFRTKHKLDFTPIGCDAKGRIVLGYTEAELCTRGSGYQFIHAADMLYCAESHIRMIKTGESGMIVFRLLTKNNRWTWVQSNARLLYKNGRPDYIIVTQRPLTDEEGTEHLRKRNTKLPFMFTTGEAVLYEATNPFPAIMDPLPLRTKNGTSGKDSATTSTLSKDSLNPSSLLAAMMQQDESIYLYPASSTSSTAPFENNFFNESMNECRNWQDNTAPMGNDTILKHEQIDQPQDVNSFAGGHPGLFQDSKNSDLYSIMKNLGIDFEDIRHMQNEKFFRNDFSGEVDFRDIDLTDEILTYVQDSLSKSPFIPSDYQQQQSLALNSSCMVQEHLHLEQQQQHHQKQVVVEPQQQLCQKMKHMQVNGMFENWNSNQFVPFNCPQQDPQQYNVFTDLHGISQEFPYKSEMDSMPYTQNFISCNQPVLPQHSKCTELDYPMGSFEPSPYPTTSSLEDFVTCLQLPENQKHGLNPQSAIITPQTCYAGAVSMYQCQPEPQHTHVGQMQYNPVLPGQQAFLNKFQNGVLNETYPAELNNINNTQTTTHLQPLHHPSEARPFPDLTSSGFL

On to `CC(=O)NCCCS(=O)(=O)O`, for which the Potency result in assay [1], in assay [2] and in assay [3] was “inactive” in each case.

With `Nc1ccc([N+](=O)[O-])c(N)c1`, the Potency entry in assay [1], in assay [2] and in assay [3] was “inactive” in each case.

Turning to `O.O.O.O=C([O-])C(O)C(O)C(=O)[O-].O=C([O-])C(O)C(O)C(=O)[O-].[K+].[K+].[Sb].[Sb]` (stereo unspecified), the Potency entry in assay [4], in [5], in [7], in [8], in assay [10] and in [11] was “inactive” throughout. Also, the Potency entry in assay [12], in assay [15], in [16], in [17], in [18] and in assay [22] was “inactive” throughout. Further, the Potency entry in [23], in [24], in assay [25], in assay [26] and in [27] was “inactive” each time. In addition, the outcome in assay [6], in assay [9], in [13] and in [14] was inactive. Besides, the Potency in assay [19] is 11.9 µM (active); in [20] it was 29.8 µM (active); in [21], 19 µM [inhibitor] (active).

Take `COc1ccc(S(=O)(=O)N2C(=O)[C@@](c3ccccc3OC)(N3C[C@H](O)C[C@H]3C(=O)N(C)C)c3cc(Cl)ccc32)c(OC)c1`: the Potency entry in [1], in [2] and in assay [3] was “inactive” each time.

`Cc1nc2ccc(CN(C)c3ccc(C(=O)N[C@@H](CCC(=O)O)C(=O)O)s3)cc2c(=O)[nH]1`: the Potency entry in assay [1], in [2] and in assay [3] was “inactive” each time.
